Compound activity (PubChem BioAssay)
Shown is part of a subset that was picked to be rich in hits.
12-LOX inh – Primary qHTS assay for inhibitors of human arachidonate 12S-lipoxygenase (ALOX12): Round 2 | Polyunsaturated fatty acid lipoxygenase ALOX12 (Homo sapiens), P18054 | purified 12hLO, xylenol orange hydroperoxide absorbance | Potency, µM (titrated, usually from 108 µM), inactives show at the top dose activity change, negative = inhibition, most hits filed as inhibitors | hit rate 1.1% among 580,000 | AID 1671190, 2021; also: potency is read from the fitted curve at half-maximal effect
Target sequence (P18054 whole entry, looked up): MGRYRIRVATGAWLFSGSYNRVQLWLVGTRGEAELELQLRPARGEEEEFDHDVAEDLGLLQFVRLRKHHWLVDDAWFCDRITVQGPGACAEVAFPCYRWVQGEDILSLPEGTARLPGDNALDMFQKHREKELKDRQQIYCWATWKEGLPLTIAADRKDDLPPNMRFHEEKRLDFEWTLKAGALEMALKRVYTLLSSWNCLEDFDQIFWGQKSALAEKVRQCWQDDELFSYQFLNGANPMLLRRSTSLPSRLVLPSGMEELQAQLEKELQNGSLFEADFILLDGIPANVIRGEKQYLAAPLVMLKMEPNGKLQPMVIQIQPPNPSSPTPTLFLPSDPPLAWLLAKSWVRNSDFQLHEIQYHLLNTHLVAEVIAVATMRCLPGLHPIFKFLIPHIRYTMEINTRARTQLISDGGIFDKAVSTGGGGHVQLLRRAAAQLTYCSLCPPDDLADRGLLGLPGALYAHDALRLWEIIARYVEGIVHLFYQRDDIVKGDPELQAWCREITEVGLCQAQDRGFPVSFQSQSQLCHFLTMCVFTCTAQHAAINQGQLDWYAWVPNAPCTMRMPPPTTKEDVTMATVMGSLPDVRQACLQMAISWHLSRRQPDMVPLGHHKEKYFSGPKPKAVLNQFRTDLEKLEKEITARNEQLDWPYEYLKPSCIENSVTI
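Purified human 12hLO (150 nM final) in 25 mM Hepes, 0.01% Triton X-100, pH 7.0 was preincubated 15 min at room temperature with compound. Then 40 uM arachidonic acid was added, 30 min. Hydroperoxide was read by Fe-XO absorbance ratio 573/405 nm.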
HT1080 IDH1KD tx – qHTS for induction of synthetic lethality in tumor cells producing 2HG: qHTS for the HT-1080-IDH1KD cell line; hit rate 2% among 360,000; HT-1080 IDH1 knockdown viability, ATP luminescence, 48 h; AID 686971, 2013; Potency, µM (doses to about 46.1 µM), for inactives: top-dose activity, negative = toxicity, hits mostly cytotoxic;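 also: potency is read from the fitted curve at half-maximal effect; 0% = DMSO wells and -100% = cell-free medium wells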
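After a 2 h attachment period, IDH1KD HT-1080 cells took pin-transferred compound for 48 h at 37 °C; ATP-based luminescence after 10 min room-temperature reagent incubation reported viability.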
TDP1 cell noCPT – qHTS for Inhibitors of human tyrosyl-DNA phosphodiesterase 1 (TDP1): qHTS in cells in absence of CPT. DT40 Tdp1-/- hTDP1 cells, no CPT, ATP luminescence, 48 h. Potency, µM (highest dose often 46.2 µM), for the others: at the highest dose activity change, negative = growth inhibition, hits mostly inhibitors. hit rate 15% among 420,000. AID 686978, 2013; also: potency is read from the fitted curve at half-maximal effect; nearly all actives have a fitted effect of over 55% in size
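Readout: luminescence from CellTiter-Glo after 30 min in the dark at RT. Cells: DT40 Tdp1-/- with stable hTDP1, 400/well. Exposure: compounds alone, ≥48 hr, 37 °C.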
IL1B secr inh – qHTS for Inhibitors of Inflammasome Signaling: IL-1-beta AlphaLISA Primary Screen; hit rate 4.7% among 360,000; activity change, % at 57.5 µM; THP-1 LPS/ATP IL-1B secretion, AlphaLISA, 16 h; hits give low values; in the data active = activity change below about -50%; inconclusive = mostly about -30% to -49%
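Secreted IL-1B measured by AlphaLISA bead assay after 16 h compound exposure of THP-1 cells; compounds (final up to 57.5 uM) added 1 h before LPS (250 ng/mL) and ATP (1.25 mM) stimulation; lower signal means less secretion.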
DT40 TDP1 CPT – qHTS for Inhibitors of human tyrosyl-DNA phosphodiesterase 1 (TDP1): qHTS in cells in presence of CPT; chicken DT40 Tdp1-/-;hTDP1 cells + 20 nM CPT, ATP luminescence, 48 h; Potency, µM (series often up to 46.2 µM), for the others: top-dose activity change, negative = growth inhibition, most hits filed as inhibitors; hit rate 12% among 420,000; also: potency is read from the fitted curve at half-maximal effect; nearly all actives have a fitted effect of over 55% in size
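Chicken DT40 Tdp1-/- cells complemented with human TDP1, 400 cells/well, exposed to compounds plus 20 nM camptothecin for at least 48 h at 37 C; viability read as ATP content by CellTiter-Glo luminescence.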
HT1080NT lethal – qHTS for induction of synthetic lethality in tumor cells producing 2HG: qHTS for the HT-1080-NT fibrosarcoma cell line; HT-1080-NT fibrosarcoma viability, CellTiter-Glo ATP luminescence, 48 h; Potency, µM (doses to about 46.1 µM), without a hit: at the top dose activity, negative = less viability, most hits filed as cytotoxic; hit rate 1.6% among 360,000; AID 686970, 2013;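 also: NT is the 2HG producing partner of a matched IDH1 knockdown line; potency is read from the fitted curve at half-maximal effect; 0% = DMSO-treated cells and -100% = media-only wells without cells; nearly all actives have a fitted effect of over 55% in size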
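Read-out is CellTiter-Glo luminescence after 10 minutes at room temperature, following 48 hours' compound treatment of HT-1080-NT cells (750 cells/well, RPMI, 5% FBS, 37 degrees C).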
* = called active by the depositor; [ ] = another dose, or the depositor's remark. Unless noted, calls follow the shape of the dose curve; as a rule, active = well fitted curve in the direction sought with a large enough effect; inconclusive = small, poorly fitted or top-dose-only effect, or another doubt; inactive = no such curve, though single readings can be large; an effect the other way counts as inactive or inconclusive. Unless noted, % is scaled to controls: 0 for no effect and ±100 for the full control effect.

`CC(C)Cn1c(-c2ccncc2)n[nH]c1=S` gave 12-LOX inh inconclusive, HT1080 IDH1KD tx 28%, TDP1 cell noCPT 4%, IL1B secr inh 29, DT40 TDP1 CPT -1% and HT1080NT lethal 13%.
Screening CCn1c(=O)n(CC(=O)NCC(=O)Nc2c(C)cccc2C)c2ccccc21 returned 12-LOX inh 27%.
Screening COc1ccc(S(=O)(=O)Nc2nc3ccccc3nc2NCc2ccc(C)cc2)cc1 returned 12-LOX inh -5%.
Screening CSc1ccc(CNC(=O)C2CCN(C(=O)c3ncn4c3COC(c3ccccc3)C4)CC2)cc1 (stereo not drawn) returned 12-LOX inh 28%.
`COc1ccccc1CN1CCCC(CN(CCN(C)C)C(=O)c2cccnc2)C1` (stereo not drawn) gave 12-LOX inh 3%.
Screening COc1ccc(C(=O)N2CCCC(C(=O)Nc3ccc(C)cc3)C2)c2ccccc12 (stereo not drawn) returned 12-LOX inh 31%.
Cc1ccc(NC(=O)c2sc(Cl)nc2-c2ccccc2)cc1C was read as 12-LOX inh 0%, HT1080 IDH1KD tx 0%, TDP1 cell noCPT 18µM*, IL1B secr inh 16, DT40 TDP1 CPT inconclusive and HT1080NT lethal -7%.
`CCOC(=O)c1sc(N)c(C(=O)Nc2ccccc2OC)c1C` gave 12-LOX inh inconclusive, HT1080 IDH1KD tx 7.3µM*, TDP1 cell noCPT 2.9µM*, IL1B secr inh 15, DT40 TDP1 CPT 2.9µM* and HT1080NT lethal inconclusive.
`C/C(=N/NC(=O)CNC(=O)c1ccc2c(c1)OCO2)c1ccc2c(c1)CCCC2` gave 12-LOX inh 0%, HT1080 IDH1KD tx inconclusive, TDP1 cell noCPT -19%, IL1B secr inh -50*, DT40 TDP1 CPT 8% and HT1080NT lethal -5%.
For Cc1ccc(C(=O)C(Cl)C(=O)c2ccc(C)cc2)cc1 the results were 12-LOX inh -20%.
Screening Cc1oc(-c2cccs2)nc1CN1CC[C@@](O)(c2ccccc2)[C@H]2CCCC[C@@H]21 returned 12-LOX inh -9%, HT1080 IDH1KD tx -29%, TDP1 cell noCPT inconclusive, IL1B secr inh -74*, DT40 TDP1 CPT inconclusive and HT1080NT lethal -29%.
For Cc1oc2cc3oc(=O)c(CCC(=O)NCCc4ccccc4F)c(C)c3cc2c1C the results were 12-LOX inh -9%, TDP1 cell noCPT 23µM* and DT40 TDP1 CPT 23µM*.
CCOc1cc(/C=N/n2cnnc2)ccc1OCC(=O)Nc1ccccc1OC was read as 12-LOX inh -15%, HT1080 IDH1KD tx 12%, TDP1 cell noCPT 8.2µM*, IL1B secr inh -4, DT40 TDP1 CPT -8% and HT1080NT lethal 17%.
For O=C(NC1CCCCC1)Oc1cc2oc(=O)sc2cc1Br the results were 12-LOX inh inconclusive, HT1080 IDH1KD tx -4%, TDP1 cell noCPT inconclusive, IL1B secr inh -17, DT40 TDP1 CPT 16µM* and HT1080NT lethal -5%.
Screening Cc1ccc(CNC(=O)c2ccc3c(c2)N(Cc2cccc(C)c2)C(=O)CS3)cc1 returned 12-LOX inh -2%, TDP1 cell noCPT 21µM* and DT40 TDP1 CPT inconclusive.
Screening COc1ccc(C(CCNCc2ccc(OC(C)C)cc2)C(C)C)cc1 (stereo not drawn) returned 12-LOX inh inconclusive, HT1080 IDH1KD tx inconclusive, TDP1 cell noCPT 6.5µM*, DT40 TDP1 CPT 4.6µM* and HT1080NT lethal inconclusive.
For CC(=O)Nc1ccc(NC(=O)C2CCC(N3C(=O)C4C5C=CC(C6CC56)C4C3=O)CC2)cc1 (stereo not drawn) the results were 12-LOX inh 7%, HT1080 IDH1KD tx -2%, TDP1 cell noCPT -12%, IL1B secr inh 20, DT40 TDP1 CPT -9% and HT1080NT lethal -1%.
`Cc1cc(C(=O)COC(=O)Cc2n[nH]c(=O)c3ccccc23)c(C)n1-c1ccc2c(c1)OCO2` gave 12-LOX inh -14%, HT1080 IDH1KD tx -3%, TDP1 cell noCPT 21µM*, IL1B secr inh 27, DT40 TDP1 CPT 18µM* and HT1080NT lethal -4%.
For CCN(CC)C(=O)c1sc(NC(=O)c2cccc([N+](=O)[O-])c2)c(C#N)c1C the results were 12-LOX inh -26%, HT1080 IDH1KD tx 4%, TDP1 cell noCPT 16µM*, IL1B secr inh 2, DT40 TDP1 CPT 21µM* and HT1080NT lethal 9%.
O=C(c1ccccc1[N+](=O)[O-])N(CCc1ccccc1)Cc1ccccc1 was read as 12-LOX inh 39%, HT1080 IDH1KD tx -5%, TDP1 cell noCPT 12µM*, IL1B secr inh -2, DT40 TDP1 CPT 16µM* and HT1080NT lethal -7%.
COc1ccc2[nH]c(C(=O)N3CCC4(CC3)c3nc[nH]c3CCN4C)cc2c1 was read as 12-LOX inh 12%.
CC1(C)NC(=O)N(CC(=O)N2CCN(S(=O)(=O)c3cc(Cl)ccc3Cl)CC2)C1=O was read as 12-LOX inh -13%, HT1080 IDH1KD tx 0%, TDP1 cell noCPT -6%, IL1B secr inh -6, DT40 TDP1 CPT -1% and HT1080NT lethal 12%.
`COc1ccccc1-c1ccc(/C=C2\C=CC(=O)O2)o1` gave 12-LOX inh inconclusive, HT1080 IDH1KD tx inconclusive, TDP1 cell noCPT inconclusive, DT40 TDP1 CPT 21µM* and HT1080NT lethal -27%.
Screening CN1CCN(CCOc2ccc3c(=O)c(-c4ccccc4)coc3c2)CC1 returned 12-LOX inh 6%.
